PubChem BioAssay (EPA / NIEHS)
Inconclusive results are not listed. Active and inactive are the calls of the source. How the source made its calls, unless noted: active means hit-call score of the fitted dose curve at least 0.9, where 1 is the maximum; inactive means score below 0.9.

Columns and labels:
[1] = CCTE_Shafer_MEA_dev_per_network_spike_spike_number_mean: CCTE's Neural Network Formation Assay for Mean Number of Spikes in a Network Spike, Shafer Lab (AID 2284053)
Outline: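 Primary rat cortical neurons on 48-well, 16-electrode MEA plates were exposed from plating to DIV 12, with dosing renewed on DIV 5 and 9. Spikes per network spike (0.05 s peak window) were recorded on DIV 5, 7, 9 and 12 and collapsed as trapezoidal AUC versus DMSO.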

[2] = CCTE_Shafer_MEA_dev_per_network_spike_spike_percent: CCTE's Neural Network Formation Assay for Percent of Spikes in a Network Spike, Shafer Lab (AID 2284054)
Outline: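 Primary rat cortical neurons on 16-electrode MEA wells (PEI-coated, laminin at plating), exposed from day 0 with renewal at DIV 5 and 9; spikes within 0.05 s of network-spike peaks over total spikes, AUC across days 5, 7, 9, 12.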

[3] = UKN5_HCS_SBAD2_cell_viability: Viability Assessment in the University of Konstanz (UKN) Leist Lab Neurite Outgrowth Assay in human iPSC-derived immature Dorsal Root Ganglia Neurons (UKN5) (AID 2284056)
Outline: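 iPSC-derived immature peripheral neurons (SBAD2) seeded on Matrigel with CHIR99021, SU5402 and DAPT, dosed 1 h later for 24 h. Viability from Hoechst H-33342 and calcein-AM live staining, high-content imaging; bidirectional fit versus DMSO.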

[4] = CCTE_Shafer_MEA_dev_LDH: CCTE's Lactate Dehydrogenase Assay for Cytotoxicity in the Neural Network Formation Assay, Shafer Lab (AID 2284068; active means hit-call score of the fitted dose curve at least 0.9, where 1 is the maximum;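 further: exposure for twelve days from plating with re-dosing on DIV 5 and 9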)
Outline: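 Primary rat cortical neurons were plated on PEI/laminin MEA plates and exposed from day 0 for twelve days, with compound renewed at DIV 5 and 9. Cytotoxicity was determined by spectrophotometric LDH assay relative to DMSO.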

[5] = CCTE_Shafer_MEA_acute_AB: CCTE's Alamar Blue Assay for Cytotoxicity in the Neural Acute Assay, Shafer Lab (AID 2284069; active means hit-call score of the fitted dose curve at least 0.9, where 1 is the maximum;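 further: active compounds lower the viability signal compared with DMSO wells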)
Outline: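 Primary rat cortical neurons on MEA plates, exposed acutely after baseline recording on day 13 or 15 post-plating. Viability by CellTiter Blue resazurin reduction (1:6 reagent dilution), fluorescence 544/590 nm; loss of signal versus DMSO.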

[6] = UKN5_HCS_SBAD2_neurite_outgrowth: University of Konstanz (UKN) Leist Lab Neurite Outgrowth Assay in human iPSC-derived immature Dorsal Root Ganglia Neurons (UKN5) (AID 2284070); conditions: actives raise or lower the signal
Outline: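 Read-out: calcein-AM-stained neurite area by high-content imaging, Hoechst H-33342 for viability, after 24 h exposure of iPSC-derived immature dorsal root ganglia neurons. Activity fitted in both directions relative to DMSO baseline.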

[7] = CCTE_Shafer_MEA_acute_LDH: CCTE's Lactate Dehydrogenase Assay for Cytotoxicity in the Neural Acute Assay, Shafer Lab (AID 2284086; active means hit-call score of the fitted dose curve at least 0.9, where 1 is the maximum;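 further: active means LDH release rises above DMSO vehicle level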)
Outline: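 Rat cortical neurons cultured on microelectrode arrays; baseline 40-min recording, compound added, second 40-min recording; medium then sampled for released LDH (colorimetric kit, 490 nm). DMSO = negative control.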

[8] = CCTE_Shafer_MEA_dev_mutual_information_norm: CCTE's Neural Network Formation Assay for Mutual Information Normalization, Shafer Lab (AID 2284091)
Outline: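 Rat cortical cultures, 48-well MEA, continuous exposure DIV 0–12 with full media/compound change DIV 5 and 9. Readout: inter-electrode mutual information, AxIS adaptive spike detection; AUC across DIV 5/7/9/12 recordings; DMSO baseline, negative fitting direction.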

[9] = CCTE_Shafer_MEA_dev_correlation_coefficient_mean: CCTE's Neural Network Formation Assay for Mean Correlation Coefficient, Shafer Lab (AID 2284093)
Outline: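 Spontaneous activity recorded on days 5, 7, 9 and 12 post-plating; pairwise spike correlations are averaged across active electrodes and collapsed to an area-under-curve. Rat cortical cultures are dosed from plating through 12 days, with compound renewed at media changes.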

[10] = UKN2_HCS_IMR90_neural_migration: University of Konstanz (UKN) Leist Lab Neural Crest Cell Migration Assay in human induced IMR90 Pluripotent Stem Cells (UKN2) (AID 2284204); conditions: actives raise or lower the signal
Outline: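 iPSC-derived IMR90 neural crest cells on PLO/laminin/fibronectin were seeded around silicone stoppers; after stopper removal, migration in N2-S medium with EGF and FGF ran 24 h before 24 h chemical exposure. Calcein-AM/Hoechst high-content imaging; bidirectional fit versus DMSO.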

[11] = IUF_NPC1b_proliferation_BrdU_72hr: Leibniz Research Institute for Environmental Medicine (IUF) 72-hour Neural Progenitor Cell Bromodeoxyuridine (BrdU) Proliferation Assay (NPC1b) (AID 2284207)
Outline: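 hNPC spheres (primary, GW 16-19 fetal cortex), single sphere/well, EGF+FGF medium; 72 h compound, no renewal; BrdU pulse last 16 h; luminescent ELISA; activity vs DMSO baseline; growth-factor withdrawal as positive control.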

[12] = IUF_NPC1a_proliferation_area_72hr: Leibniz Research Institute for Environmental Medicine (IUF) 72-hour Neural Progenitor Cell Proliferation Area Assay (NPC1a) (AID 2284208)
Outline: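 Read-out: increase in sphere area over 72 h by automated phase-contrast imaging, fitted in positive direction versus DMSO baseline. One hNPC sphere (0.25-0.35 mm) per well in EGF/FGF medium; growth-factor withdrawal served as positive control.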

[13] = IUF_NPC1_viability_72hr: Viability Assessment at 72 hours in the Leibniz Research Institute for Environmental Medicine (IUF) Neural Progenitor Cell Proliferation Assay (NPC1) (AID 2284209)
Outline: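 hNPC spheres, 1/well, EGF+FGF medium, 37C/5% CO2; dosed day 0, 72 h, no re-dosing. Resazurin reduction (alamar blue) fluorescence; DMSO = negative control/baseline; growth-factor-free wells as positive control.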

[14] = UKN2_HCS_IMR90_cell_viability: Viability Assessment in the University of Konstanz (UKN) Leist Lab Neural Crest Cell Migration Assay in human induced IMR90 Pluripotent Stem Cells (UKN2) (AID 2284233);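 further: viability of neural crest cells differentiated from IMR90 iPSC measured by calcein-AM fluorescence imaging; cells exposed to compound for 24 h after a 24 h migration phase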
Outline: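 iPSC-derived (IMR90) neural crest cells seeded around silicone stoppers on PLO/laminin/fibronectin; after 24 h migration in N2-S with EGF/FGF, chemical added for 24 h. Calcein-AM/Hoechst stained 30 min, high-content imaged; bidirectional fit versus DMSO.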

[15] = IUF_NPC2c_oligodendrocyte_migration_120hr: Leibniz Research Institute for Environmental Medicine (IUF) 120-hour Neural Progenitor Cell Migration Assay for Oligodendrocyte Migration (NPC2c) (AID 2284297);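 further: O4-positive oligodendrocyte migration distance divided by radial glia migration distance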
Outline: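 Human fetal cortex-derived neural progenitor spheres (0.3 mm) were plated on poly-D-lysine/laminin in N2 differentiation medium and exposed to 7 concentrations for 120 h, with half-medium renewal at day 3. Oligodendrocyte migration distance was normalized to radial glia migration, relative to DMSO.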

[16] = IUF_NPC2a_radial_glia_migration_120hr: Leibniz Research Institute for Environmental Medicine (IUF) 120-hour Neural Progenitor Cell Migration Assay for Radial Glia Migration (NPC2a) (AID 2284298)
Outline: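 Single 0.3 mm primary human fetal-cortex (GW 16-19) NPC spheres were plated on poly-D-lysine/laminin in N2 differentiation medium and exposed from day 0 for 120 h, half-medium refreshed day 3. Migration distance came from Hoechst nuclei-density imaging, relative to DMSO.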

[17] = IUF_NPC2a_radial_glia_migration_72hr: Leibniz Research Institute for Environmental Medicine (IUF) 72-hour Neural Progenitor Cell Migration Assay for Radial Glia Migration (NPC2a) (AID 2284299)
Outline: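 Primary hNPC spheres, fetal brain GW 16-19, on PDL/laminin; DMEM/F12 3:1 + 1% N2. Compound dosed day 0, 7 conc. + SC, half-medium refresh day 3. 72 h brightfield, migration distance core-to-front (um), 4 directions averaged.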

[18] = IUF_NPC2b_neuronal_migration_120hr: Leibniz Research Institute for Environmental Medicine (IUF) 120-hour Neural Progenitor Cell Migration Assay for Neuron Migration (NPC2b) (AID 2284300)
Outline: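 Primary human fetal cortex neural progenitor spheres (0.3 mm) plated on poly-D-lysine/laminin in N2 differentiation medium, exposed 120 h with half-medium refresh at day 3. TUBB3-stained neuron distance from sphere core, normalized to radial glia migration, versus DMSO.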

[19] = IUF_NPC3_neuronal_differentiation_120hr: Leibniz Research Institute for Environmental Medicine (IUF) 120-hour Neuronal Differentiation Assay (NPC3) (AID 2284301)
Outline: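 Primary human fetal neural progenitor spheres (GW 16-19, 0.3 mm) plated on poly-D-lysine/laminin in N2 medium, exposed from day 0 for 120 h with half-medium refresh at day 3. TUBB3+ cells as percent of Hoechst nuclei in migration area; DMSO baseline.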

[20] = IUF_NPC4_neurite_length_120hr: Leibniz Research Institute for Environmental Medicine (IUF) 120-hour Neuronal Morphology Assay for Neurite Length (NPC4) (AID 2284302)
Outline: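 Human fetal cortex (GW 16-19) neural progenitor spheres, 0.3 mm, were plated on poly-D-lysine/laminin in N2 differentiation medium and exposed from day 0 for 120 h, half-feeding at day 3. Mean TUBB3+ neurite length (µm) came from skeletonized images, relative to DMSO.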

[21] = IUF_NPC4_neurite_area_120hr: Leibniz Research Institute for Environmental Medicine (IUF) 120-hour Neuronal Morphology Assay for Neurite Area (NPC4) (AID 2284305; active means hit-call score of the fitted dose curve at least 0.9, where 1 is the maximum)
Outline: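 Human fetal cortex-derived neural progenitor spheres (0.3 mm, GW 16-19) plated on poly-D-lysine/laminin in N2 differentiation medium and exposed from day 0 for 120 h across 7 concentrations plus solvent control. Neurite area is mean pixel area per TUBB3-positive neuron via skeletonization, analysed relative to DMSO.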

[22] = IUF_NPC2-5_cytotoxicity_72hr: Cytotoxicity Assessment at 72 hours in the Leibniz Research Institute for Environmental Medicine (IUF) Neural Progenitor Cell Migration and Differentiation Assay for Cytotoxicity (NPC2-5) (AID 2284306; active means hit-call score of the fitted dose curve at least 0.9, where 1 is the maximum;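 further: LDH release into supernatant measured by resorufin fluorescence marking membrane damage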)
Outline: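 Human fetal (GW 16-19) neural progenitor spheres, 0.3 mm, plated on poly-D-lysine/laminin in N2 differentiation medium and exposed from day 0 to 7 concentrations plus solvent control (DMSO ≤0.1%). LDH-dependent resazurin-to-resorufin fluorescence in supernatant at 72 h.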

[23] = IUF_NPC2-5_cytotoxicity_120hr: Cytotoxicity Assessment at 120 hours in the Leibniz Research Institute for Environmental Medicine (IUF) Neural Progenitor Cell Migration and Differentiation Assay (NPC2-5) (AID 2284307; active means hit-call score of the fitted dose curve at least 0.9, where 1 is the maximum)
Outline: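 Human fetal neural progenitor spheres (0.3 mm, GW 16-19 cortex) were plated on poly-D-lysine/laminin in N2 differentiation medium and exposed for 120 h, with half-medium refresh at day 3. LDH release into supernatant was read by resorufin fluorescence.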

[24] = IUF_NPC2-5_cell_number_120hr: Cell Number Assessment at 120 hours in the Leibniz Research Institute for Environmental Medicine (IUF) Neural Progenitor Cell Migration and Differentiation Assay (NPC2-5) (AID 2284308);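 further: count of Hoechst-stained nuclei in migration zone around plated human neural progenitor spheres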
Outline: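 Primary human fetal neural progenitor spheres (GW 16-19, 0.3 mm) plated on poly-D-lysine/laminin in N2 differentiation medium, exposed from day 0 for 120 h with half-medium refresh at day 3; Hoechst-positive nuclei counted in migration area versus DMSO control.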

[25] = IUF_NPC2-5_viability_120hr: Viability Assessment at 120 hours in the Leibniz Research Institute for Environmental Medicine (IUF) Neural Progenitor Cell Migration and Differentiation Assay (NPC2-5) (AID 2284312)
Outline: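 Human fetal (GW 16-19) neural progenitor spheres of 0.3 mm were plated on poly-D-lysine/laminin in N2 differentiation medium and exposed from day 0 for 120 h, with half-medium refresh at day 3. Viability was read as alamar blue resazurin-to-resorufin fluorescence against DMSO.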

[26] = IUF_NPC1_cytotoxicity_72hr: Cytotoxicity Assessment at 72 hours in the Leibniz Research Institute for Environmental Medicine (IUF) Neural Progenitor Cell Proliferation Assay (NPC1) (AID 2284332; active means hit-call score of the fitted dose curve at least 0.9, where 1 is the maximum;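 further: rising LDH signal means more cytotoxicity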)
Outline: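 Spheres of primary human neural progenitors are plated one per well on day 0 in growth-factor medium and dosed at once. After three days at 37C, supernatant LDH is measured fluorimetrically via resazurin reduction.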

Measured: outcome

CP(=O)(O)CCC(N)C(=O)O (stereo unspecified)
inactive: all assays above
